This note sets out measurements from PubChem BioAssay (NCATS).

“And” between values parts separate entries of the source, which are not always exact repeats. Equal entries are not always repeated. Results filed as inconclusive are left out. The source made the active and inactive calls. The call rests on the fitted dose curve; in most records, active means well fitted curve in the direction sought with a large enough effect; inconclusive means small, poorly fitted or top-dose-only effect, or another doubt; inactive means no such curve, though single readings can be large; an effect the other way counts as inactive or inconclusive.
On the % scale 0 is the no-effect control and ±100 the full control effect; potency means the concentration at half of the fitted maximal effect.

The target in the first test is Papain (Carica papaya) (UniProt P00784). Briefly: Primary qHTS assay for inhibitors of the protease papain (AID 1645873).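 Further: papain turnover of Z-FR-AMC read as the AMC fluorescence gain over 10 min.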 Particulars: papain Z-FR-AMC cleavage, AMC fluorescence; series mostly up to 49.8 µM; activity change, negative = inhibition: at the top concentration. On the technique in general: Quantitative high-throughput screening tests each substance at several concentrations.
Chain of Papain (Carica papaya) (P00784 whole entry, looked up): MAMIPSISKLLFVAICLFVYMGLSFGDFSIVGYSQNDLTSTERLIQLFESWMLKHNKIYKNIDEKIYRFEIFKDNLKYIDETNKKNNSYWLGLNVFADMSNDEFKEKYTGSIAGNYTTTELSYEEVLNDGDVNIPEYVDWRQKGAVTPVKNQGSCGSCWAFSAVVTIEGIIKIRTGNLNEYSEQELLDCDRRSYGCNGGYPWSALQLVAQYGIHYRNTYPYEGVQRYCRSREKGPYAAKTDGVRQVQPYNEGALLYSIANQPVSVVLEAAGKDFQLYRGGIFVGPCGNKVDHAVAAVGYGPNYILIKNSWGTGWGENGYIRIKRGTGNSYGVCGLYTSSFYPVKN
Take `Cc1nccc2c1[nH]c1ccccc12`: the Potency was 28.2 µM (active).

As for `NC(N)=NOCCC(N)C(=O)O` (stereo unspecified), the “activity change, negative = inhibition” value is -7.47% (inactive).

On to `CC(=O)[C@H]1CCC2C3CC[C@H]4C[C@H](O)CC[C@]4(C)C3CC[C@@]21C` (stereo partly specified), for which the “activity change, negative = inhibition” value was -4.95% (inactive).

In the case of `CC(C)Oc1cccnc1N(C)C1CCN(Cc2ccccc2)CC1`, the “activity change, negative = inhibition” value is -7.65% (inactive).

For `Oc1ccc2c3c1O[C@H]1c4[nH]c5c(c4C[C@@]4(O)[C@@H](C2)N(CC2CC2)CC[C@]314)C[C@@]1(O)[C@H]2Cc3ccc(O)c4c3[C@@]1(CCN2CC1CC1)[C@H]5O4`, the “activity change, negative = inhibition” value is 0.09% (inactive).

Regarding `CCCN1CCC[C@H](c2cccc(O)c2)C1`, the “activity change, negative = inhibition” value is 4.59% (inactive).

Test system in a further test: not listed separately
Briefly: Primary qHTS for inhibitors of nuclear receptor binding SET domain protein 2 (NSD2) in an isogenic RCH-ACV NSD2 p.E1099K mutant (9B) (AID 1645876). Further: nearly all actives have a fitted effect of over 70% in size. Particulars: RCH-ACV NSD2 E1099K (9B) viability, CellTiter-Glo, 72 h; series mostly up to 44.9 µM; activity change, negative = viability loss: at the top concentration.
In the case of `O=C1C(I)=CC(=C(c2cc(I)c(O)c(I)c2)c2ccccc2C(=O)O)C=C1I`, the “activity change, negative = viability loss” value was -11.2% (inactive).

On to `O=C(Nc1ccccc1-c1ccc(Cl)cc1)c1cccnc1Cl`, for which the “activity change, negative = viability loss” value was -16.4% [at 91.9 µM] (inactive).

With `CO/C=C(/C(=O)OC)c1ccccc1Oc1cc(Oc2ccccc2C#N)ncn1`, the Potency was 24.3 µM (active).

With `CCCCCCCCc1ccc(O)cc1`, the Potency is 6.18 µM (active).

Take `CC(=O)NCCc1c[nH]c2ccccc12`: the “activity change, negative = viability loss” value is 1.17% [at 91.9 µM] (inactive).

For the compound `S=C(NC1CCCCC1)N1CCC(c2cnc[nH]2)CC1`, the “activity change, negative = viability loss” value is -8.98% (inactive).

In the case of `CC(=O)N(C)c1cccc(-c2ccnc3c(C(=O)c4cccs4)cnn23)c1`, the “activity change, negative = viability loss” value is -23.9% (inactive).

Turning to `COC(C)(C)CCCC(C)C/C=C/C(C)=C/C(=O)OC(C)C` (stereo unspecified), the “activity change, negative = viability loss” value was -7.1% (inactive).

On to `CCNC(=O)C[C@@H]1N=C(c2ccc(Cl)cc2)c2cc(OC)ccc2-n2c(C)nnc21`, for which the Potency is 459 nM (active) and 590 nM (active).

Test system in another test: not listed separately
The test is described as follows: Primary qHTS for inhibitors of nuclear receptor binding SET domain protein 2 (NSD2) in an RCH-ACV wild type WT cells (2C) (AID 1645877). Further: nearly all actives have a fitted effect of over 70% in size. As to conditions: RCH-ACV (leukaemia line) NSD2 WT (2C) viability, CellTiter-Glo, 72 h; series mostly up to 44.9 µM; activity change, negative = cell killing: at the top concentration.
For the compound `O=C1C(I)=CC(=C(c2cc(I)c(O)c(I)c2)c2ccccc2C(=O)O)C=C1I`, the “activity change, negative = cell killing” value is -9.29% (inactive).

As to `CO/C=C(/C(=O)OC)c1ccccc1Oc1cc(Oc2ccccc2C#N)ncn1`, the Potency is 24.3 µM (active).

Turning to `CC(=O)NCCc1c[nH]c2ccccc12`, the “activity change, negative = cell killing” value was -1.57% [at 91.9 µM] (inactive).

On to `S=C(NC1CCCCC1)N1CCC(c2cnc[nH]2)CC1`, for which the “activity change, negative = cell killing” value is -15% (inactive).

As for `COC(C)(C)CCCC(C)C/C=C/C(C)=C/C(=O)OC(C)C` (stereo unspecified), the result was inactive.

As to `CCNC(=O)C[C@@H]1N=C(c2ccc(Cl)cc2)c2cc(OC)ccc2-n2c(C)nnc21`, the Potency is 459 nM (active) and 833 nM (active).
